Source: the supplement of paper PMC13380429

The molecules below were run on Vero E6 infected with SARS-CoV-2 (assay: SARS-CoV-2 infection rate relative to infected DMSO; higher = more infection, active = 60 or less). Settings: 24 h.

Structure (SMILES)	SARS-CoV-2 infection rate
CCCCCCOC(=O)CCC(=O)CN [hexaminolevulinate] (10 µM)	102% (inactive)
Cc1nc2ccc(NC(=O)Nc3ccnc4cccnc34)cc2o1 (10 µM)	99.5% (inactive)
Cn1ccnc1S [methimazole] (10 µM)	108% (inactive)
